# Results with a measured potency or affinity are listed apart. Calls of active or inactive are those of the source. How the calls were made is not given here.
# Target: Luciferin 4-monooxygenase (Photinus pyralis) (UniProt P08659)
# Test: firefly luciferase enzyme inhibitors, dose response, biochemical, dry powder samples, plate reader (AID 588451)
# Sequence of Luciferin 4-monooxygenase (Photinus pyralis) (P08659 whole entry, looked up): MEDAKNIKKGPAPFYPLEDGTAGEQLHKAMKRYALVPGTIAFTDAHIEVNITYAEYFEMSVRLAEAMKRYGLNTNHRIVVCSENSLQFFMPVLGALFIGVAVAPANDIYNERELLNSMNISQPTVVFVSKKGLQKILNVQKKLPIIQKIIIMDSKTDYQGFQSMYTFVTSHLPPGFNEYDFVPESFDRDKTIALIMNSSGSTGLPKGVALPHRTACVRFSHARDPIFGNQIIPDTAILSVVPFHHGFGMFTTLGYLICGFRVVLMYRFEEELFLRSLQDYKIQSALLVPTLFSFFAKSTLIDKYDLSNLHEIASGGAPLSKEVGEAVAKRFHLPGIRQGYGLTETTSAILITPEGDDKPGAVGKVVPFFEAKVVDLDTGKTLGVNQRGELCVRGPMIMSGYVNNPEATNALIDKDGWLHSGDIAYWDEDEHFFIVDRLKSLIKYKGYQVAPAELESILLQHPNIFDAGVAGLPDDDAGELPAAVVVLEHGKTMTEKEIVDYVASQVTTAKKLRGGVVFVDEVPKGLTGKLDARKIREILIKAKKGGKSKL
smiles,measurement,value
Cc1ccc(C(=O)N/N=C/c2ccc([N+](=O)[O-])s2)cc1,outcome,inactive
